# From PubChem
# Tat export inh: E. coli Tat transport inhibition | inhibition, % at 10 µM | E. coli MC4100 TorA-mCherry Tat export, fluorescence | actives 0.036% (n = 340,000) | AID 488895;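 active = mean replicate inhibition at least 50% and at least half of replicates individually reaching 50%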;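 note: exported cargo escapes ClpAP degradation while cytoplasmic cargo is degraded and loses fluorescence; 0% = median of neutral control wells and 100% = median of NaSCN control wells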
# E coli growth-1: bacterial growth inhibition, counter-screen for AddAB inhibitors. E. coli V3065 growth, OD600 absorbance, 18 h. actives 0.27% (n = 330,000). inhibition, % at 11.9 µM;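 active = inhibition above the campaign's mean inhibition across all tested compounds plus 3 SD, cut at about 9.9% in these data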;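 note: uninfected addAB+ strain grown without phage in ampicillin broth; 0% = DMSO wells and 100% = ciprofloxacin 0.95 µg/ml wells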
# AddAB inh: less growth of phage-infected E. coli with AddAB | actives 0.29% (n = 330,000) | inhibition, % at 11.9 µM | E. coli expressing H. pylori AddAB, absorbance growth; in the data active = inhibition above about 12%;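 note: 0% = vehicle wells of infected cells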
# E coli growth-2: E. coli growth inhibition; AID 1053175; OD600 absorbance (concentration not given with the values); Escherichia coli growth, OD600, 23 h; stronger effect = lower value; actives 0.21% (n = 330,000);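 active = OD600 absorbance below the run mean of sample wells minus 3.6 SD, in any replicate, cut at about 0.56 in these data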
# phage Ecoli inh: E. coli growth loss with phage present. growth absorbance. inhibition, % at 11.9 µM. actives 0.26% (n = 360,000). AID 651602; in the data active = inhibition above about 11%
# RecBCD conf: growth loss of phage-infected V66 E. coli, RecBCD confirmation screen; shares compounds with phage Ecoli inh; inhibition, % at 11.9 µM; E. coli V66 + T4 2- phage, growth OD; AID 651982; actives 45% (n = 890);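 active = mean inhibition over triplicates exceeding the hit threshold derived in the original primary screen, cut at about 11% in these data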
# Ecoli viability: counter-screen for RecBCD inhibitors: inhibitors of bacterial viability; shares compounds with phage Ecoli inh; E. coli viability, absorbance (OD) growth; inhibition, % at 11.9 µM; actives 29% (n = 890); AID 651983; in the data active = inhibition above about 20%;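 note: E. coli strain V66 grown with compound alone and no phage infection; 0% = bacteria with DMSO vehicle only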
# AddAB counter: growth loss of phage-infected AddAB E. coli, RecBCD counter-screen | shares compounds with phage Ecoli inh | E. coli expressing H. pylori AddAB + T4 phage, OD growth; gene 2 mutant T4, recBCD-deleted host | inhibition, % at 11.9 µM | actives 45% (n = 890);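 active = mean inhibition above the solvent-only control wells' mean plus 3 SD, cut at about 22% in these data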;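 note: higher means less bacterial growth from phage killing when AddAB is blocked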
# Starred values were filed as active, the others as inactive; ? = inconclusive; nt = no result given; ! = not confirmed by another sample. The list is not random: actives were taken first. Their share in the collection is about 0.5%.
SMILES,Tat export inh,E coli growth-1,AddAB inh,E coli growth-2,phage Ecoli inh,RecBCD conf,Ecoli viability,AddAB counter
Cc1[nH]nc(C(F)(F)F)c1N=NN1CCOCC1,82.9*,nt,nt,nt,99.6*,99.2*,103.0*,100.3*
Nc1nc(N)c2cc(Sc3ccc(Cl)cc3)ccc2n1,nt,nt,nt,nt,101.0*,102.1*,104.1*,102.7*
CCN(CCOC(=O)Nc1ccc(Cl)cc1)C(=O)Nc1ccc(Cl)cc1,nt,nt,nt,nt,11.4*,4.5,5.2,1.4
CCOC(=O)C1=CCC2c3c(c4ccc(OC)cc4n3C)C(=O)C1N2S(=O)(=O)c1ccc(C)cc1 (stereo unspecified),nt,nt,nt,0.663,nt,nt,nt,nt
CN(C)CCNc1cccc2sc3ccc(O)cc3c(=O)c12,nt,nt,nt,nt,13.4*,-2.5,-2.9,3.4
O=C(NC(=Nc1nc2ccccc2o1)NC(=O)c1ccccc1)c1ccccc1,-8.6,-0.4,1.0,0.646,5.9,nt,nt,nt
CC(=NNC(=O)c1ccccc1OCc1ccc(F)cc1)c1ccccn1,nt,nt,nt,0.677,nt,nt,nt,nt
CC(=NNC(N)=S)c1cc(-c2ccccc2)c(-c2ccccc2)s1,nt,nt,nt,0.691,nt,nt,nt,nt
CN(C)CCOc1ccc2c(c1)C(=O)C(=Cc1ncc([N+](=O)[O-])n1C)C2,nt,nt,nt,nt,94.9*,86.6*,96.4*,100.2*
COc1cccc(C=NNC(=S)Nc2cccc(C(=O)O)c2)c1,nt,nt,nt,0.688,nt,nt,nt,nt
c1nc(SSc2ncnc3nc[nH]c23)c2[nH]cnc2n1,-20.2,nt,nt,nt,24.2*,58.0*,57.8*,75.0*
CC1CCC(=NNc2ccccc2)C(=O)N1 (stereo unspecified),nt,nt,nt,0.664,nt,nt,nt,nt
CC(=O)c1cn(CC(=O)Nc2ccc(C)c(C)c2)c2ccccc12,-7.6,4.1,2.4,0.713,3.0,nt,nt,nt
Oc1ccc(/C=N/NC(=S)Nc2cccnc2)c(O)c1O,2.0,nt,nt,nt,14.7*,11.3*,12.1,32.5*
CCN(CC)c1ccc(C=NNC(=S)NCc2ccccc2)c(O)c1,nt,nt,nt,0.681,nt,nt,nt,nt
CCOc1ccc(C(Nc2cccnc2)c2cc(Cl)c3cccnc3c2O)cc1 (stereo unspecified),0.7,19.7*,9.7,0.688,17.2*,2.1,5.0,5.9
NC(=S)NN=Cc1nccc2ccccc12,-11.2,nt,nt,0.459*,20.7*,28.9*,38.9*,31.8*
CC(=O)OCC1=C(C(=O)O)N2C(=O)C(NC(=O)COc3ccc(F)cc3)C2SC1 (stereo unspecified),3.2,nt,nt,0.688,3.4,nt,nt,nt
CC(=O)Nc1cccc(NC(=O)CSc2ccc(-c3ccccn3)nn2)c1,-4.9,3.6,5.2,0.638,9.5,nt,nt,nt
O=C(NNC(=O)c1ccco1)c1ccccc1,2.6,1.4,3.3,0.718,4.0,nt,nt,nt
CN(C)C(=O)/C(=C/c1ccc(-c2cccc([N+](=O)[O-])c2)o1)NC(=O)c1ccccc1,-2.2,0.6,-1.0,0.658,19.1*,-1.7,-0.6,7.0
O=C(COc1ccccc1)N/N=C/c1ccc([N+](=O)[O-])o1,-1.4,9.8*,10.1,nt,11.6*,8.2,7.3,30.8*
Cc1cc(NC(=O)Cn2c(C)nc3ccccc3c2=O)ccc1Br,4.3,18.7*,20.0*,0.759,13.4*,12.1*,16.8,17.4
O=C(NN=Cc1ccc2c(c1)OCO2)c1ccc(Cl)cc1Cl,nt,nt,nt,0.63,nt,nt,nt,nt
CCN(CC)CC1CN(N=Cc2ccc([N+](=O)[O-])o2)C(=O)O1 (stereo unspecified),-8.9,nt,nt,0.0635*,38.9*,41.1*,59.4*,101.6*
SMILES,Tat export inh,E coli growth-1,AddAB inh,E coli growth-2,phage Ecoli inh,RecBCD conf,Ecoli viability,AddAB counter
Cc1ccc2c(Cl)cc(Cl)c(O)c2n1,?,nt,nt,0.0635*,13.3*,6.8,8.9,8.3
CC(=O)CC1c2cc(C(F)(F)F)ccc2S(=O)(=O)N1Cc1ccccc1 (stereo unspecified),nt,nt,nt,0.673,nt,nt,nt,nt
C/C(=N/NC(=O)c1cc2ccccc2cc1O)C1C(=O)c2ccccc2C1=O,7.1,9.2,9.4,nt,11.2*,5.4,6.7,2.9
O=S(=O)(c1ccc(NC(=S)NN=Cc2ccc(O)c(O)c2)cc1)N1CCOCC1,nt,nt,nt,0.611,nt,nt,nt,nt
CC(=O)NC(c1ccc(C)cc1)c1cc(Cl)c2cccnc2c1O (stereo unspecified),-7.5,nt,nt,nt,20.9*,11.9*,16.0,17.5
Nc1ncn([C@H]2C[C@H](O)[C@@H](CO)O2)c(=O)n1,-8.6,3.8,2.9,nt,11.7*,13.9*,7.8,33.6*
CCOC(=O)c1sc(NC(=O)Nc2ccccc2Cl)cc1C,-3.8,6.0,4.4,0.704,7.7,nt,nt,nt
Cc1ccc(C(O)(C(=O)NNc2ccc3ccccc3n2)c2ccc(C)cc2)cc1,-1.9,10.7*!,10.2,0.694,13.1*!,4.0,7.7,4.5
Cn1nnnc1SCc1ccc(F)cc1,-0.8,-1.1,0.7,0.664,19.9*,-0.5,-0.4,-0.6
CN(C)CC=C(c1ccc(Br)cc1)c1cccnc1,nt,nt,nt,0.685,nt,nt,nt,nt
Nc1nc(N)c2cc(Sc3cccc(C(F)(F)F)c3)ccc2n1,nt,nt,nt,nt,61.5*,67.4*,57.7*,85.8*
Oc1c(I)cc(I)c2cccnc12,-3.8,0.5,-1.1,0.426*,22.6*,26.4*,29.8*,24.7*
Cc1ccc(Nc2cc(C)nn2-c2nc(C)cc(C)n2)cc1,-4.0,0.6,-0.3,0.702,-0.5,nt,nt,nt
S=C(NCCc1ccccc1)NC1CCCCCC1,-1.0,3.0,2.2,0.647,2.4,nt,nt,nt
O=S1(=O)NC[C@]23CC(c4ccc(F)cc4)C(CC21)O3 (stereo partly specified),nt,nt,nt,0.685,nt,nt,nt,nt
CN1CCN(Cc2cc(COCc3ccccc3)c3cccnc3c2O)CC1,13.4,-0.5,8.1,nt,6.8,nt,nt,nt
O=C(NCc1ccc2c(c1)CCO2)Nc1cccc(C(F)(F)F)c1,5.1,-1.2,3.3,0.66,11.3*,0.3,0.4,5.2
Cc1ccc(NC(=O)Nc2ncccc2C)cc1,9.6,2.2,3.8,0.709,3.9,nt,nt,nt
Cn1cc(S(=O)(=O)N2CCC(C(N)=O)CC2)c(=O)n(C)c1=O,-2.2,0.9,1.1,0.724,94.3*,-0.1,0.6,-2.3
O=C(c1ccco1)N1CCCN(Cc2nc(-c3ccc4c(c3)OCO4)no2)CC1,3.8,-0.2,-1.7,0.677,14.9*,1.1,1.4,-1.6
